Screening results deposited in PubChem BioAssay by several laboratories.
In the library only some 2.2% were active in any assay of this set; here they are far more common.
CHT allo act – CHT positive allosteric modulators, primary screen, cell-based, membrane potential dye, choline EC20; High affinity choline transporter 1 (Homo sapiens), Q9GZV3; B-score at 10 µM; CHT-expressing cells; active compounds read high; LV-AA mutant CHT in HEK293 cells; 0.49% of 310,000 active;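 active means initial fluorescence not abnormally high and integrated response B-score, plate-corrected, over 3 SD above library mean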
Target sequence (Q9GZV3 whole entry, looked up): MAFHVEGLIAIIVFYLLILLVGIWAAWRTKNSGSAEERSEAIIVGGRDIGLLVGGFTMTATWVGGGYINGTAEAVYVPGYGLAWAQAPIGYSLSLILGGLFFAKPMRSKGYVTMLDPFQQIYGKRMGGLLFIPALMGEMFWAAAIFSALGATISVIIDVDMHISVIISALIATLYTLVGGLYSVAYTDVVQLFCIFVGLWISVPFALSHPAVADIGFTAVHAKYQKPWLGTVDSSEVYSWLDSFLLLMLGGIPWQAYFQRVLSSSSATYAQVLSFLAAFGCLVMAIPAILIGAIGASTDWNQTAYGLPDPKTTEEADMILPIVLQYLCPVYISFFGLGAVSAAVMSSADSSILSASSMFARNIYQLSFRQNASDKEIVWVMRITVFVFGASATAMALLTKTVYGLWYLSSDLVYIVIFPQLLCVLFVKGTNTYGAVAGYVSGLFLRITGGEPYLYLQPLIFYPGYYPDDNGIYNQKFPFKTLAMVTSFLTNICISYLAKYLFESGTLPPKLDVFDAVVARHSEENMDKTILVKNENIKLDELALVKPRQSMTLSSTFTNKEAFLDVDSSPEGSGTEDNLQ
CHT block – inhibitors of human choline transporter CHT; CHT-expressing cells, membrane potential dye, choline response; active compounds read low; B-score at 10 µM; 0.86% of 310,000 active; AID 488975, 2010;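 active means B-score over 3 SD under the library average, and starting fluorescence ratio not unusually high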;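 further: choline stimulus applied at its EC90 after an EC20 pre-addition; B-score computed on integrated fluorescence ratio after choline addition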
Platelet DG rel – inhibitors of platelet dense granule secretion, primary screen, cell-based, MLPCN, human platelets. human platelet-rich plasma, SFLLRN dense granule ATP release, luminescence. inhibition, %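 (compounds screened at 7.5 µM in platelet-rich plasma)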. 0.22% of 300,000 active. AID 1663, 2009;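 active means mean replicate score, as percent of positive control, at or above 50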
AI-2 QS modul – Vibrio harveyi AI-2 quorum sensing modulators, primary screen, JMH597 strain, luminescence/OD600 ratio | Vibrio harveyi JMH597 AI-2 luminescence/OD600 ratio, 9 h; active compounds read low; strain lacks LuxN and CqsS sensors; 0 = neutral-control median | activity change, % at 7.5 µM | 0.4% of 300,000 active | AID 2094, 2009; in the data active means activity change below about -75%, passing the limit was not always enough;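 further: luminescence divided by OD600 gain over 9 h not by final OD600 alone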
HIF activator – HIF pathway transcriptional activators, primary screen, cell-based, U2OS HRE-luciferase, luminescence. U2OS HRE-luciferase reporter; normalized: DMSO 0%, desferrioxamine 100%. 0.32% of 300,000 active. activation, % at 7.5 µM (by protocol);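 active means mean activation of at least 10% of the iron chelator positive control signal, with at least half of replicates also reaching 10%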
VLA-4 inh – inhibition in human VLA-4 binding assay, primary screen, VLA-4 allosteric modulator project, MLPCN library, flow cytometry, VLA-4 expressing cells; inhibition, % (about 7 µM as worked out from the volumes in the protocol); 0.2% of 330,000 active; Integrin alpha-4 (Homo sapiens), P13612; ligand binding flow cytometry; in the data active means inhibition above about 50%
CHT block conf – CHT inhibitors, confirmation, cell-based, membrane potential dye, duplicate; shares compounds with CHT block; CHT-expressing cells, choline membrane potential dye; LV-to-AA substituted CHT, HEK293 cells; CHT activity remaining % of control (active compounds read low), % at 10 µM; 70% of 2,400 active; AID 493221, 2011;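 active means choline transporter activity left, mean of duplicates at 10 µM, below buffer-only control mean minus 3 SD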;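 further: depolarization triggered by choline at its EC90 following an EC20 pre-addition; 0% = hemicholinium-3 full block and 100% = buffer-only control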
HEK293 CHT ctr – membrane potential effects in parental HEK293, counter-screen for CHT inhibitor project, cell-based, membrane potential dye; choline response; active = decrease or increase beyond buffer ±3SD; 4% of 2,400 active; membrane potential ratio readout (active if shifted either direction beyond buffer ±3SD; no single direction) at 10 µM; shares compounds with CHT block; AID 493222, 2011;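 further: parental cells lack the transporter so any hit is non-specific; ratio is peak minus trough fluorescence over baseline after EC90 choline challenge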
* hit, by the source's call; i = inactive; . = no result shown.

SMILES	CHT allo act	CHT block	Platelet DG rel	AI-2 QS modul	HIF activator	VLA-4 inh	CHT block conf	HEK293 CHT ctr
O=C(CN1CCN(Cc2ccc(F)cc2Cl)C1=O)NCCc1ccccc1	i	i	15.7	-5.1	0.1	2.9	.	.
Cc1ccsc1CNC12CC3CC(CC(C3)C1)C2	i	-6.55*	3.5	2.2	-0.3	-1.4	13.8%*	-13.5*
CCOC(=O)c1c(NC(=O)COC)sc2c1CCCC2	i	i	6.8	4.9	-0.1	2.2	.	.
COC(=O)c1ccccc1NC(=O)CN1CCc2ccccc2C1	i	i	-0.5	20.7	1.0	0.8	.	.
O=C(C1CC(=O)N(C2CCCC2)C1)N1CCC(Cc2ccccc2)CC1 (stereo not drawn)	i	-5.77*	-4.3	-0.9	0.3	8.2	55.3%*	i
CC1(C)O[C@@H]2[C@H](O1)[C@@H](CO)O[C@H]2n1cnc2c(=O)[nH]cnc21	.	.	.	.	.	0.0	.	.
COc1ccc(-c2cc(C(=O)NCC3CCCO3)c3cc(C(C)C)ccc3n2)cc1 (stereo not drawn)	i	i	7.4	69.8	-0.2	-2.2	.	.
COCCNc1c(-c2ccc(OC)cc2)nc2ccc(Cl)cn12	i	-9.61*	-3.6	32.2	3.0	8.0	i	i
COc1cc(CN(C)CC2CCCN(CCc3ccccc3F)C2)cc(Cl)c1OC (stereo not drawn)	i	i	-11.8	34.8	-21.9	-12.4	.	.
CC(C)N(Cc1ccccc1)C(=O)CN1C(=O)COc2ccc(S(=O)(=O)N3CCCCCC3)cc21	i	i	-35.8	21.2	-0.9	-10.8	.	.
O=S(=O)(NCC1CCCO1)c1ccc(Oc2ccccc2)cc1 (stereo not drawn)	i	-5.57*	10.8	-51.0	-0.6	-5.2	i	i
Cc1ccccc1NC(=O)Cc1nc(COC(=O)CNS(=O)(=O)c2cccc(Br)c2)cs1	i	i	11.9	-7.0	0.2	-0.4	.	.
COc1c(C)cccc1C(=O)NC(=S)Nc1ccccc1N1CCCC1	i	i	5.9	7.5	2.3	2.6	.	.
O=C(O)CC/C(=N\Nc1ccccc1[N+](=O)[O-])c1cccs1	i	-5.67*	12.6	2.7	0.3	-15.8	48.1%*	2.86*
CN(C)c1cccc2cccc(N(C)C)c12	i	i	-5.6	10.9	-0.8	22.6	.	.
COC(=O)C(C)Oc1ccc2c3c(c(=O)oc2c1)CCCCC3 (stereo not drawn)	i	-5.16*	2.0	18.9	-0.3	8.8	i	i
O=C(Cn1c(-c2ccccc2)c[n+]2ccsc12)c1ccccc1	i	i	-1.7	4.1	2.6	10.7	.	.
Cc1c(N=Cc2cc(Br)cc(Br)c2O)cccc1C(=O)O	i	-5.67*	-3.4	40.2	-0.5	21.6	56.5%*	i
CC(C)c1c(C(=O)N/N=C/c2cccc(OCc3ccc(F)cc3)c2)nnn1-c1nonc1N	i	-6.63*	-4.9	7.6	0.1	10.6	68.0%*	i
COc1ccc(OC)c(Nc2nc(N)c([N+](=O)[O-])c(NCc3ccccc3)n2)c1	i	-5*	-1.5	5.9	-0.2	3.4	i	i
O=C(O)c1ccc(Cn2cnc3sc4c(c3c2=O)CCCC4)cc1	i	i	1.3	31.4	0.0	23.8	.	.
N=C1C(c2ccccc2)=C(O)CN1c1cccc(O)c1	i	-6.57*	-2.3	19.2	0.0	4.5	i	i
COc1ccc(C)cc1Nc1nc(N)c2ccccc2n1	i	-13.4*	7.4	-2.8	2.7	-2.9	41.5%*	i
CN1C[C@@H]2C(c3ccc(C(F)(F)F)cc3)C3(c4cccnc4)CC2(C3)[C@H]1c1ccccc1 (stereo partly drawn)	i	-5.19*	3.2	23.3	0.4	-11.6	69.8%*	i
O=C(O)CC(Cc1ccc(Cl)cc1)C(=O)Nc1cc(Cl)ccc1Cl (stereo not drawn)	i	-5.34*	0.0	32.5	-14.2	0.9	52.8%*	i
SMILES	CHT allo act	CHT block	Platelet DG rel	AI-2 QS modul	HIF activator	VLA-4 inh	CHT block conf	HEK293 CHT ctr
COc1cc(CN(C)Cc2cc(=O)n3ccsc3n2)ccc1OC(F)F	i	-5.57*	37.9	13.6	-1.0	1.1	59.4%*	i
CCOC(=O)c1ccccc1Oc1c(F)c(F)nc(NCCO)c1F	i	-5.47*	8.2	21.8	0.2	-8.8	54.6%*	i
CC(=O)c1ccc(OC(=O)C2CSC3(C)CCC(=O)N23)cc1 (stereo not drawn)	.	.	.	.	.	0.0	.	.
Cc1ccc(C(=O)OCC(=O)NC2CCCCC2)s1	i	i	17.4	-4.6	0.2	3.6	.	.
Cn1nc(C(F)(F)F)c2cc(C(=O)Nc3ccc(C(F)(F)F)cc3)sc21	i	i	-16.5	3.4	-1.8	13.5	.	.
O=C(CSc1nc2c(c(=O)[nH]1)CCC2)Nc1ccc(F)cc1	i	i	2.7	3.9	-0.2	0.7	.	.
COc1ccc(CN2CCNC(=O)C2CC(=O)NC2CCCCC2)c(OC)c1 (stereo not drawn)	i	i	10.1	24.8	-2.2	9.1	.	.
Cc1[nH]n(-c2ccc(Cl)cc2)c(=O)c1C(=O)c1ccccc1	i	-11*	-0.1	27.6	0.0	-3.9	i	i
COc1ccc(CCC(=O)N2c3ccccc3CC2C)cc1 (stereo not drawn)	i	-5.44*	2.0	7.3	1.1	-9.1	i	i
CCOC(=O)C1CCN(C(=S)Nc2cccc(C)c2C)CC1	i	i	-0.7	20.7	-0.4	-2.0	.	.
COc1ccc(CCN(C)C(=O)c2ccc(COc3ccccc3)o2)cc1OC	i	-6.93*	-2.1	55.6	-0.5	11.6	54.5%*	i
CCOC(=O)c1cnc2c(cnn2C)c1NCCCN(C)C	i	i	-0.8	16.1	0.2	-14.1	.	.
COc1ccc(C(=O)NCc2cnn(C)c2C)cc1OC1CCN(C(C)C)CC1	i	-11.4*	-5.9	13.7	-0.2	2.2	11.9%*	i
CCOc1cc2[nH]c(=S)n(C3CCN(Cc4ccccc4)CC3)c(=O)c2cc1OCC	i	-5.76*	-7.0	29.4	-1.0	-0.1	i	i
